Results reported in the supplement of paper PMC10849652.
About 7,900 targets were measured; listed, in parts, are those with a hit and a random draw of the rest. About 0.6% of all pairs of compound and target were hits. Values without a mark were called inactive.

Tests used:
Assay in all cases: log2 fold change, soluble protein after heating vs DMSO (PISA); higher = thermal stabilisation; K562 cells, 10 uM, 30 min; active = over 0.2 and 3.5 SD of the protein, either way, in both replicates (recomputed)
[1] = compound: C1=CC=C(C=C1)[C@H](COC2=CC3=C(C=C2)NC(=O)N3)NC(=O)C4=CC=CN(C4=O)CC5=CC(=C(C=C5)F)F
Procedure, shortened: (§1)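 K562 cells at 2×10^6 cells/mL were given 10 μM compound for 30 min. Aliquots then went through 3 min of heating across 48°C-58°C, were pooled, and were extracted in PBS with 0.5% NP-40 at 4°C, and the supernatant after 21,000xg for 90 min was quantified by TMTpro 16plex LC-MS/MS with channel sums equalised. Thermal stability relative to control samples, from duplicates, is given as log2 fold change.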

[2] = compound: CC1=C(SC2=C1C(=N[C@H](C3=NN=C(N32)C)CC(=O)N)C4=CC=C(C=C4)Cl)C
Procedure, shortened: as §1

[3] = compound: CC1=C2C(=CC=C1)N=C(N(C2=O)C3=CC=CC=C3C)CN4C=NC5=C(N=CN=C54)N
Procedure, shortened: as §1

[4] = compound: Cc1sc2c(c1C)C(c1ccc(Cl)cc1)=N[C@@H](CC(=O)OC(C)(C)C)c1nnc(C)n1-2
Procedure, shortened: as §1

[5] = compound: c1ccc([C@@H]2C[C@H]2NC2CCNCC2)cc1
Procedure, shortened: as §1

UniProt P60903, sequence (P60903 whole entry, looked up): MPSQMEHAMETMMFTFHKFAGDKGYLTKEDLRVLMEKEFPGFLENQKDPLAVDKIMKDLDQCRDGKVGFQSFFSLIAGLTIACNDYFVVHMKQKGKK
UniProt Q9NRX5, sequence (Q9NRX5 whole entry, looked up): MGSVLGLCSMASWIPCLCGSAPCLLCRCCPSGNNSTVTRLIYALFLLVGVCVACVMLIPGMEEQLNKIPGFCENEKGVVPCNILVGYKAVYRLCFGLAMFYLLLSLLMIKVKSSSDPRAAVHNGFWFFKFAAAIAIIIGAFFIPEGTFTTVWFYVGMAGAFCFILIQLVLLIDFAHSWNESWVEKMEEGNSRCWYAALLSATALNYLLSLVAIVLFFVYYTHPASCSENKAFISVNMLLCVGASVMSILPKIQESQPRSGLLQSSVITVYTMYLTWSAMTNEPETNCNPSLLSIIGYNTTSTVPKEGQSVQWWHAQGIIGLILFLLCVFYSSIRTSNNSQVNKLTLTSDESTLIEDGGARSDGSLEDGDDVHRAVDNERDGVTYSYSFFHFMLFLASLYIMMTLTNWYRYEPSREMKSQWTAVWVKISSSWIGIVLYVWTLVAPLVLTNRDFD
UniProt A6NEQ0, sequence (A6NEQ0 whole entry, looked up): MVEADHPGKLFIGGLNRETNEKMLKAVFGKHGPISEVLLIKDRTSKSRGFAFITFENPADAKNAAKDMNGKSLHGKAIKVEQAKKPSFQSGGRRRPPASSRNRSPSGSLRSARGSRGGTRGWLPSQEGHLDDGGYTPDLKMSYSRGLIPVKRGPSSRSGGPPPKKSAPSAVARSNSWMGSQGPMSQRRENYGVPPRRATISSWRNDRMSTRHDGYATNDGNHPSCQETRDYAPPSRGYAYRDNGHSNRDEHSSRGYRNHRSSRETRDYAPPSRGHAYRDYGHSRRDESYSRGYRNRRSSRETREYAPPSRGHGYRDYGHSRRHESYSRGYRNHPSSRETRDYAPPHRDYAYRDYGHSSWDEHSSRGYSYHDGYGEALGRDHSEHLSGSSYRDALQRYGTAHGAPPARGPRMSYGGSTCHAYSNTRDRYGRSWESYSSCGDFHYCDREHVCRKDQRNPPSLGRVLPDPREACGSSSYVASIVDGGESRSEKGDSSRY
UniProt Q9NTJ5, sequence (Q9NTJ5 whole entry, looked up): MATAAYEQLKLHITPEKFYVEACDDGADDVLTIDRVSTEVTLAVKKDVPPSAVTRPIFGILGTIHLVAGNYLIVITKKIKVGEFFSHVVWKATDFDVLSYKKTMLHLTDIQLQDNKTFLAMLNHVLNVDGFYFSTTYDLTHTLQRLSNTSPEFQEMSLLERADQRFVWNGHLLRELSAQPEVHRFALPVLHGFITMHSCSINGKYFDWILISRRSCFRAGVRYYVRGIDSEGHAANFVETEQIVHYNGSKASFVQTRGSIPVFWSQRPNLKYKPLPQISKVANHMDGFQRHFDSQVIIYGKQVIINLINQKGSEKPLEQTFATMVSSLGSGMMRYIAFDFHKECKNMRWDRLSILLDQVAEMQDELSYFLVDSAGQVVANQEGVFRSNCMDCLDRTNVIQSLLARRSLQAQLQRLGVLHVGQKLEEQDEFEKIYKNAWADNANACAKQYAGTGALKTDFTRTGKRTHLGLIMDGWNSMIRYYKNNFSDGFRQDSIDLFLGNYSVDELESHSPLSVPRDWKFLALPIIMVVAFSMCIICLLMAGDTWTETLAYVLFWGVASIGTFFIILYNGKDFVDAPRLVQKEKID
UniProt Q96EE3, sequence (Q96EE3 whole entry, looked up): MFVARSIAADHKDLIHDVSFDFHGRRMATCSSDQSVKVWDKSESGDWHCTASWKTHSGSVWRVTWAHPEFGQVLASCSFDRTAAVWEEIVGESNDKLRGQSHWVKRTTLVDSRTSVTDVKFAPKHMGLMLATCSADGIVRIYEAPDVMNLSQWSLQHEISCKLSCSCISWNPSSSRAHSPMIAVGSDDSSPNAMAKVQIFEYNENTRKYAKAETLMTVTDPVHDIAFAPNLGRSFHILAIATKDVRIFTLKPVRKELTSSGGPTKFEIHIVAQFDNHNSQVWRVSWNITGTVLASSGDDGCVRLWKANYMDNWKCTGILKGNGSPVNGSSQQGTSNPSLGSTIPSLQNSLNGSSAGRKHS
UniProt Q96DM3, sequence (Q96DM3 whole entry, looked up): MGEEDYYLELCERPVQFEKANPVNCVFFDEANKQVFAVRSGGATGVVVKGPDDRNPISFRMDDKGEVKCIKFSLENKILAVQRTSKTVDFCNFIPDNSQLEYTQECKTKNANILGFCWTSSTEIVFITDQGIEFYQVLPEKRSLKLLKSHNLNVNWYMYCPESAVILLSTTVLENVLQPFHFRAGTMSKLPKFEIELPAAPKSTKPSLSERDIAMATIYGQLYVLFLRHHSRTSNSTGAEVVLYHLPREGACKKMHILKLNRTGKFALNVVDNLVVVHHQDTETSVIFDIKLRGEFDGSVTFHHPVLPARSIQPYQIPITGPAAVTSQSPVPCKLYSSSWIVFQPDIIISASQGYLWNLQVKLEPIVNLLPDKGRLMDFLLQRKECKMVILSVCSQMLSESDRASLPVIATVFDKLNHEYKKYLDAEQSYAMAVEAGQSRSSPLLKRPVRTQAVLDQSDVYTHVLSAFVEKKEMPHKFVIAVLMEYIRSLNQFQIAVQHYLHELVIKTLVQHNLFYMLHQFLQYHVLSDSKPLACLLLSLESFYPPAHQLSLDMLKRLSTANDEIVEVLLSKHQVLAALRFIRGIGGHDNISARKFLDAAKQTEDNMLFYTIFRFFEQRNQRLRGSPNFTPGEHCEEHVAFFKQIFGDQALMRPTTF
UniProt Q7L099, sequence (Q7L099 whole entry, looked up): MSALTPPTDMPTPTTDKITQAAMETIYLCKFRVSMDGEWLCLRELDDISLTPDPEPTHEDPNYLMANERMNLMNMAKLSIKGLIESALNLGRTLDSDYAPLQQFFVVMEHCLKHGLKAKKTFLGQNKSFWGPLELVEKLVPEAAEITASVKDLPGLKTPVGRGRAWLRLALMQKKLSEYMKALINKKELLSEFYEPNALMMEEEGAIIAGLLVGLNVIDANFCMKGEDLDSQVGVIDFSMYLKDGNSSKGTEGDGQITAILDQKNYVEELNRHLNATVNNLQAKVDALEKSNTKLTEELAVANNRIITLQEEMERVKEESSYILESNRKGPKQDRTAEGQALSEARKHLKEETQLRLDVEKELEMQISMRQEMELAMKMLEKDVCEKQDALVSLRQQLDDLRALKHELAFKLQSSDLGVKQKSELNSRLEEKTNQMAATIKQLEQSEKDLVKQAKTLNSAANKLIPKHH
UniProt O75446, sequence (O75446 whole entry, looked up): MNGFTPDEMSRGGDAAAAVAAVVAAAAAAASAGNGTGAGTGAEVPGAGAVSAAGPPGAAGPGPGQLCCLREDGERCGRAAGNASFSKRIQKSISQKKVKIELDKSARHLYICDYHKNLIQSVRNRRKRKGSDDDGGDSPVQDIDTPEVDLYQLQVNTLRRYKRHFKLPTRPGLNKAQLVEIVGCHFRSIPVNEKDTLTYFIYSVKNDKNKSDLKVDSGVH
UniProt P11233, sequence (P11233 whole entry, looked up): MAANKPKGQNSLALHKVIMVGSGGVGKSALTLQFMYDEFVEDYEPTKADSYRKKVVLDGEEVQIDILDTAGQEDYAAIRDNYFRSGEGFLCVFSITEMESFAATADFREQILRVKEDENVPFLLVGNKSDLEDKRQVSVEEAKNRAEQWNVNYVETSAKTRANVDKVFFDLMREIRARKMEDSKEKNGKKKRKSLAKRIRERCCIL
UniProt Q5VUM1, sequence (Q5VUM1 whole entry, looked up): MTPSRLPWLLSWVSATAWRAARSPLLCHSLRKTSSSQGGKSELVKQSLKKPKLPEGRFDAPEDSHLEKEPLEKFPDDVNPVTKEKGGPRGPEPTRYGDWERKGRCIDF
UniProt P60602, sequence (P60602 whole entry, looked up): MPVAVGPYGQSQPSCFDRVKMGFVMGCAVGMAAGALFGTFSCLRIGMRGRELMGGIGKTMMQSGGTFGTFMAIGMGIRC
UniProt Q5RL73, sequence (Q5RL73 whole entry, looked up): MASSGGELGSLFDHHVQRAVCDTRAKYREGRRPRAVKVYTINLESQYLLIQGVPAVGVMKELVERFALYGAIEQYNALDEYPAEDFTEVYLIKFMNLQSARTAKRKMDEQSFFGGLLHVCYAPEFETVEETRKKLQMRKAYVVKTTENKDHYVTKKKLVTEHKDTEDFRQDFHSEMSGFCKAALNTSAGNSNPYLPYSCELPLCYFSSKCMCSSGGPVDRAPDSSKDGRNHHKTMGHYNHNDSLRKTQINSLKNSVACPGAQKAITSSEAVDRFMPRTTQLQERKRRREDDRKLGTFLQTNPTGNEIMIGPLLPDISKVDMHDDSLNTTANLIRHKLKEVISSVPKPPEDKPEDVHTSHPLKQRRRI

Row | Target | log2 fold change [1] | log2 fold change [2] | log2 fold change [3] | log2 fold change [4] | log2 fold change [5]
1 | SART3, A0A499FI31 | -0.008 | 0.015 | 0.056 | -0.08 | -0.006
2 | RPS21 (UniProt P63220) | -0.008 | -0.047 | 0.028 | 0.017 | 0.02
3 | SEH1L isoform 1 (UniProt Q96EE3) | -0.003 | 0.06 | -0.003 | -0.014 | 0.017
4 | RABGAP1L isoform 3 (UniProt Q5R372) | 0.007 | 0.024 | 0.033 | -0.015 | -0.005
5 | RPS2 (UniProt P15880) | 0.123 | -0.222 | -0.222 | 0.113 | 0
6 | RCC1 isoform 2 (UniProt P18754) | -0.175 | 0.096 | 0.176 | 0.012 | -0.058
7 | RDH10 (UniProt Q8IZV5) | 0.113 | 0.08 | 0.098 | -0.058 | -0.031
8 | SACM1L (UniProt Q9NTJ5) | 0 | 0.048 | 0.064 | -0.044 | 0.006
9 | RPS19 (UniProt P39019) | 0.108 | -0.158 | -0.197 | 0.107 | -0.002
10 | RMC1 (UniProt Q96DM3) | -0.009 | 0.064 | 0.1 | 0.019 | 0.063
11 | SCYL3 isoform 2 (UniProt Q8IZE3) | -0.014 | -0.006 | 0.055 | 0.041 | -0.113
12 | SCAF8 isoform 2 (UniProt Q9UPN6) | -0.072 | 0.099 | 0.254 | -0.016 | 0.012
13 | SEC16A isoform 5 (UniProt O15027) | 0.014 | 0.012 | 0.154 | 0.011 | -0.006
14 | RAD51 (UniProt Q06609) | -0.006 | 0.142 | -0.037 | 0 | -0.053
15 | RIOK2 (UniProt Q9BVS4) | 0.034 | -0.038 | -0.119 | 0.116 | -0.009
16 | SERINC1 (UniProt Q9NRX5) | 0.021 | – | 0.027 | -0.08 | –
17 | RPS13 (UniProt P62277) | 0.142 | -0.234 | -0.246 | 0.213 | 0
18 | RPS3 (UniProt E9PJN9) | – | – | – | 0.141 | –
19 | RBM8A (UniProt Q9Y5S9) | -0.02 | -0.005 | -0.062 | 0.029 | 0.045
20 | SF3B5 (UniProt Q9BWJ5) | 0.056 | – | -0.032 | 0.007 | –
21 | SAP30 (UniProt O75446) | – | -0.006 | -0.002 | – | -0.032
22 | RPS3 (UniProt P23396) | 0.055 | -0.118 | -0.127 | 0.083 | 0.015
23 | SAFB2 (UniProt Q14151) | 0.051 | -0.087 | -0.103 | 0.045 | 0
24 | ROMO1 (UniProt P60602) | 0.045 | -0.061 | – | 0.172 | 0.082
25 | SDCBP isoform 2 (UniProt O00560) | -0.08 | – | – | 0.169 | –
26 | RALA (UniProt P11233) | 0.021 | 0.046 | 0.027 | -0.016 | 0.069
27 | RPAIN isoform 8 (UniProt Q86UA6) | 0.026 | 0.057 | 0.046 | -0.038 | 0.006
28 | RBMY1E (UniProt A6NEQ0) | 0.063 | -0.02 | – | 0.001 | 0.145

Row | Target | log2 fold change [1] | log2 fold change [2] | log2 fold change [3] | log2 fold change [4] | log2 fold change [5]
29 | SAMD4B (UniProt Q5PRF9) | 0.107 | -0.027 | – | 0.039 | 0.058
30 | RMDN2 isoform 2 (UniProt Q96LZ7) | – | – | 0.164 | – | –
31 | RUNX1 isoform 8 (UniProt Q01196) | -0.042 | – | 0.025 | – | –
32 | RRS1 (UniProt Q15050) | 0.168 | -0.368 | -0.187 | 0.246 | -0.006
33 | RTN4IP1 (UniProt Q8WWV3) | 0 | 0.07 | 0.999 (active) | -0.051 | -0.108
34 | RNPS1 (UniProt Q15287) | -0.019 | 0.001 | 0.032 | 0.119 | 0.061
35 | RBIS (UniProt Q8N0T1) | 0.035 | -0.034 | -0.02 | 0.101 | 0
36 | RBM48 isoform 2 (UniProt Q5RL73) | 0.008 | 0.058 | – | -0.36 | 0.113
37 | RNF2 (UniProt Q99496) | 0.067 | 0.014 | 0.153 | 0.064 | 0.085
38 | SLC1A5 (UniProt Q15758) | -0.003 | 0.035 | -0.026 | 0.013 | 0.022
39 | RBM12 (UniProt Q9NTZ6) | -0.039 | 0.023 | 0.077 | -0.064 | -0.006
40 | SDHAF4 (UniProt Q5VUM1) | 0.053 | 0.16 | – | -0.025 | 0.073
41 | RICTOR isoform 3 (UniProt Q6R327) | – | – | – | 0.043 | –
42 | SIK3 (UniProt H0Y4E8) | – | 0.034 | 0.025 | 0.118 | 0.028
43 | RABGAP1L isoform 5 (UniProt Q5R372) | 0.027 | 0.027 | – | 0.113 | 0.066
44 | SDC3 (UniProt O75056) | – | -0.012 | 0.071 | -0.044 | 0.052
45 | RBM6 (UniProt P78332) | – | -0.075 | – | 0.012 | 0.076
46 | RPS19 (UniProt M0R2L9) | – | – | – | 0.183 | –
47 | SH2D1B (UniProt O14796) | – | 0.205 | -0.047 | 0.003 | 0.033
48 | S100A10 (UniProt P60903) | 0.651 | 0.061 | – | -0.127 | -0.01
49 | SEMG2 (UniProt Q02383) | 0.038 | 0.063 | – | -0.047 | -0.066
50 | RNF26 (UniProt Q9BY78) | 0.005 | – | -0.104 | – | –
51 | REEP4 (UniProt Q9H6H4) | -0.004 | -0.034 | -0.023 | 0.081 | 0.003
52 | RSL1D1 (UniProt O76021) | 0.18 | -0.349 | -0.241 | 0.178 | 0.031
53 | RPS3A (UniProt D6R9B6) | – | – | – | 0.248 | –
54 | RUFY3 isoform 3 (UniProt Q7L099) | – | -0.004 | 0.061 | 0.016 | 0.029
55 | RAP1GDS1 isoform 5 (UniProt P52306) | -0.093 | -0.01 | 0.119 | -0.001 | -0.009
